From PubChem BioAssay (NCATS)
Results filed as inconclusive are left out. Activity calls are given as the source filed them. Unless noted, the call rests on the fitted dose curve; in most records, active means well fitted curve in the direction sought with a large enough effect; inconclusive means small, poorly fitted or top-dose-only effect, or another doubt; inactive means no such curve, though single readings can be large; an effect the other way counts as inactive or inconclusive.

Key:
[1] = molecular target: Lysosomal acid glucosylceramidase (Homo sapiens) (UniProt P04062); assay: Glucocerebrosidase-p2 (AID 348; in the data active means potency below about 10 µM; further: potency means the concentration at half of the fitted maximal effect); conditions: purified GBA, blue fluorogenic substrate, 40 min
Outline: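 Compounds titrated from 0.6 nM upwards against 0.2 nM enzyme in pH 5.9 citric acid/KH2PO4, taurocholate, tween-20; blue fluorogenic substrate 80 uM, 40 min room temperature, stopped and read Ex 365/Em 440 for AC50.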

[2] = Stat Signaling Pathway (AID 446; active means well fitted curve in either direction with a large enough effect, not every such curve was filed as active;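 further: ME-180 cervical cancer cells given 40 pM IL-6 alongside compound; SIE-controlled beta-lactamase reporter measured as 460/530 nm FRET emission ratio; on the % scale 0 is the no-effect control and ±100 the full control effect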); conditions: ME-180 SIE beta-lactamase reporter, IL-6 stimulated, 5 h; at 7.69 µM (top of the series) unless noted
Outline: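 Screening format detects activators and inhibitors alike: ME-180 SIE-bla cells stimulated at 40 pM IL-6 for 5 hrs with compound, then dual-emission beta-lactamase read at 405 nm excitation.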

[3] = molecular target: Glucocorticoid receptor (Homo sapiens) (UniProt P04150); assay: GR-EFC Redistribution (AID 451; calls by dose curve; further: potency means the concentration at half of the fitted maximal effect); conditions: CHO-K1 GR-EFC translocation, beta-gal luminescence, 2 h
Outline: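 Translocation of GR-ED fusion to nuclear EA restores b-gal, read by luminescence after 1 h room-temperature detection. Engineered CHO-K1 biosensor cells, 1,000/well, exposed 2 h at 37 C to titrations up to 46 uM final.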

[4] = molecular target: Mitogen-activated protein kinase 10 (Mus musculus) (UniProt Q61831); assay: JNK3 AlphaScreen Assay (AID 530; active means well fitted curve in either direction with a large enough effect, not every such curve was filed as active;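 further: kinase came from lysate of stimulated human HepG2 cells; signal reports phosphorylation of biotinylated GST-cJun 1-79 at Ser73 with 10 µM ATP; on the % scale 0 is the no-effect control and ±100 the full control effect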); conditions: JNK3 lysate, c-Jun phosphorylation; series mostly up to 57.1 µM
Outline: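 Compound titrations were preincubated 15 minutes at room temperature with substrate, antibody and pre-activated JNK3-containing HepG2 lysate. Reactions were started with 10 uM ATP and stopped with EDTA-containing bead buffer for AlphaScreen detection.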

[5] = molecular target: Cytochrome P450 3A4 (Homo sapiens) (UniProt P08684); assay: qHTS Assay for Inhibitors and Substrates of Cytochrome P450 3A4 (AID 884); conditions: recombinant CYP3A4, Luciferin-PPXE luminescence; series mostly up to 57.1 µM; further: nearly all actives have a fitted effect of over 50% in size; further: potency means the concentration at half of the fitted maximal effect
Outline: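 20 nM human CYP3A4 with 25 uM Luciferin-PPXE (at KM) in 200 mM KPO4, preincubated 10 min with compound; NADPH regeneration started a 60 min RT reaction. Luciferin detected by luminescence, normalized to 57 uM ketoconazole as full inhibition.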

[6] = molecular target: Cytochrome P450 3A4 (Homo sapiens) (UniProt P08684); assay: qHTS Assay for Activators of Cytochrome P450 3A4 (AID 885); conditions: recombinant CYP3A4, Luciferin-PPXE luminescence, 60 min; series mostly up to 57.1 µM; further: nearly all actives have a fitted effect of over 65% in size; further: potency means the concentration at half of the fitted maximal effect
Outline: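 Steps: enzyme/substrate mix dispensed; compound added, 10 min RT; NADPH regeneration solution added, 60 min RT; luciferin detection buffer stops reaction; 20 min later luminescence measured.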

[7] = qHTS Assay for Lipid Storage Modulators (AID 1519; calls by dose curve); conditions: Drosophila S3 cells, BODIPY lipid droplet/cell ratio, laser cytometry, cells loaded with oleic acid; for activity change, negative = inhibition: at 57.5 µM (top of the series)
Outline: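 Cells seeded at 5,000 per well were treated with compounds over a concentration series and loaded with oleic acid (400 uM, as added). Lipid droplet fluorescence (488 nm excitation, 500-530 nm channel) was read by laser-scanning cytometry and normalized to 20 uM Triacsin C.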

[8] = Primary qHTS for small molecule stabilizers of the endoplasmic reticulum resident proteome: Secreted ER Calcium Modulated Protein (SERCaMP) assay (AID 1508630); conditions: SH-SY5Y GLuc-SERCaMP (Gaussia luciferase released on ER calcium loss) secretion, thapsigargin, luminescence; series mostly up to 38.4 µM; further: on the % scale 0 is the no-effect control and ±100 the full control effect
Outline: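 GLuc-SERCaMP-expressing SH-SY5Y cells, pretreated 16 h with compound, are challenged with thapsigargin to empty ER calcium stores; after 4 h, coelenterazine is added directly to the medium and luminescence is imaged.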

[9] = molecular target: Glucocorticoid receptor (Homo sapiens) (UniProt P04150); assay: GR-GFP Redistribution (AID 450;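 active means compounds whose dose series gives a full or clear partial fitted curve of increased nuclear translocation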; further: potency means the concentration at half of the fitted maximal effect); conditions: U2OS GR-GFP nuclear translocation, laser cytometry, 2 h
[10] = Confirmation and Secondary Assay for Modulators of Hemoglobin Beta Chain Splicing at IVS2 654 locus (AID 910); conditions: HeLa EGFP-654 splicing reporter, GFP fluorescence, 48 h; series mostly up to 38.3 µM;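 further: HeLa cells stably carrying EGFP split by mutant beta-globin IVS2-654 intron; per-well total GFP intensity by laser scanning cytometry after 2-day treatment; % of control where 0% means no effect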
Outline: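 Readout: per-well total peak green fluorescence (488 nm ex, 500–520 nm em) from objects 5–250 µm, reflecting correct splicing of an EGFP-654 reporter. Compounds were applied for 2 days at 37 °C to overnight-plated HeLa EGFP-654 cells; controls were DMSO and 500 nM IVS2-654 PNA.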

[11] = Confirmation and Secondary Assay for Modulators of Hemoglobin Beta Chain Splicing at IVS2 705 locus (AID 930); conditions: HeLa EGFP-705 splicing reporter, GFP fluorescence, 48 h; series mostly up to 38.3 µM;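 further: HeLa cells stably expressing the EGFP-705 splicing reporter; GFP fluorescence per well restored by corrected splicing of the IVS2-705 intron in EGFP; % of control where 0% means no effect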
Outline: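 Assay measures total GFP intensity per well in HeLa EGFP-705 cells after 2 days with compound; mis-splicing normally truncates EGFP, so fluorescence indicates corrected splicing.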

[12] = molecular target: Cytochrome P450 1A2 (Homo sapiens) (UniProt P05177); assay: p450-cyp1a2 (AID 410; calls by dose curve; further: potency means the concentration at half of the fitted maximal effect); conditions: recombinant CYP1A2, luciferin-ME demethylation, luminescence; series mostly up to 57 µM
Outline: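 Luminescent readout of luciferin formed from Luciferin-ME by human CYP1A2; data normalized against complete inhibition by 57 uM furafylline. Enzyme 20nM, substrate 100uM at Km, 100mM KPO4 buffer, 60 min reaction at room temperature.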

[13] = NFAT Signaling Pathway (AID 444; active means well fitted curve in either direction with a large enough effect, not every such curve was filed as active;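 further: carbachol stimulus at about its EC50 of 1 µM final; on the % scale 0 is the no-effect control and ±100 the full control effect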); conditions: Jurkat NFAT-bla M1, carbachol, beta-lactamase ratio, 5 h; at 7.69 µM (top of the series) unless noted
Outline: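 Read-out: CCF4 FRET ratio (460 nm/530 nm) after 1 h RT dye loading, used for %activity and AC50 from titration series. Cells: Jurkat NFAT-β-lactamase/M1 line, treated with compound plus 1 uM carbachol for 5 h, 37 °C.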

[14] = molecular target: 3',5'-cyclic-AMP phosphodiesterase 4B (Homo sapiens) (UniProt Q07343); assay: qHTS Assay for Inhibitors of PDE-IV (AID 607; active means well fitted activation curve with a large enough effect in the main read-out, with a control signal flat, not every such curve was filed as active; further: % of control where 0% means no effect); conditions: HEK293 ACTOne CNG channel cells, membrane potential fluorescence; series mostly up to 22.9 µM
Outline: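 The readout is membrane depolarisation from a cAMP-sensing CNG channel, detected with a potential dye at ex 535/em 590. Cells were HEK293-derived (endogenous PDE-IV) at 1000 cells/well, titrated up to 22.9 uM final.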

[15] = molecular target: Cytochrome P450 2D6 (Homo sapiens) (UniProt P10635); assay: qHTS Assay for Inhibitors and Substrates of Cytochrome P450 2D6 (AID 891); conditions: recombinant CYP2D6, luciferin-ME EGE luminescence; series mostly up to 57.1 µM; further: potency means the concentration at half of the fitted maximal effect; nearly all actives have a fitted effect of over 60% in size
Outline: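 Human CYP2D6 (5 nM) with 30 uM Luciferin-ME EGE (at Km) in 100 mM KPO4, compound preincubated 10 min, then NADPH regeneration system for 60 min at room temperature. Luciferin read by luminescence; normalized to 1.43 uM quinidine.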

[16] = AP1 Signaling Pathway (AID 357; active means well fitted curve in either direction with a large enough effect, not every such curve was filed as active); conditions: ME-180 AP-1-bla reporter, EGF-induced, beta-lactamase ratio, 5 h; at 7.69 µM (top of the series) unless noted
Outline: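 First, ME-180 AP-1-bla cells were cultured overnight at 37 °C in low-serum Opti-MEM. Next, titrated compounds with EC50 EGF were incubated 5 hours. Finally, CCF4 was added for 2.5 hours and the 460/530 nm ratio recorded.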

[17] = molecular target: Ubiquitin carboxyl-terminal hydrolase 1 (Homo sapiens) (UniProt O94782); assay: Inhibitors of USP1/UAF1: Pilot qHTS (AID 504865); conditions: purified USP1/UAF1, Ub-rhodamine cleavage fluorescence; series mostly up to 54.9 µM;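 further: rhodamine fluorescence freed from ubiquitin-rhodamine substrate followed over time; top concentration of the series differs between compounds; on the % scale 0 is the no-effect control and ±100 the full control effect; nearly all actives have a fitted effect of over 35% in size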
Outline: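 Enzyme-free wells gave the negative control, while test wells held 1nM USP1/UAF1 preincubated with compound for 15 min at room temperature. Ub-Rho at 150nM final started the reaction, and fluorescence at 480/540 nm was recorded kinetically.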

[18] = qHTS Assay for Identification of Small Molecule Agonists for Hypoxia Response Element Signaling Pathway (AID 914; active means well fitted activation curve with a large enough effect in the signal ratio, with a control signal flat, not every such curve was filed as active; the % refers to the signal ratio; further: % of control where 0% means no effect); conditions: ME-180 (cervical carcinoma) HRE-bla reporter, beta-lactamase ratio, CoCl2, 17 h; activation: stronger effect = higher value
Outline: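 Compounds in a titration series were added to ME-180 reporter cells alongside an EC50 level of CoCl2. After 17 hours, beta-lactamase activity was read as the 460nm/530nm emission ratio of CCF4, giving AC50 values.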

[19] = molecular target: Cytochrome P450 2C9 (Homo sapiens) (UniProt P11712); assay: qHTS Assay for Inhibitors and Substrates of Cytochrome P450 2C9 (AID 883); conditions: recombinant CYP2C9, luciferin-H luminescence, 60 min; series mostly up to 57.1 µM; further: on the % scale 0 is the no-effect control and ±100 the full control effect; nearly all actives have a fitted effect of over 60% in size
Outline: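 Turnover of Luciferin-H (100uM, KM) by 10nM human CYP2C9 was measured over 60 min at 37C with NADPH regeneration; inhibitors and some substrates reduce luminescence. Data normalized to sulphaphenazole 57uM.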

[20] = measured here: cell count channel max response
[21] = measured here: lipid channel max response

Sequence of 3',5'-cyclic-AMP phosphodiesterase 4B (Homo sapiens) (Q07343 whole entry, looked up): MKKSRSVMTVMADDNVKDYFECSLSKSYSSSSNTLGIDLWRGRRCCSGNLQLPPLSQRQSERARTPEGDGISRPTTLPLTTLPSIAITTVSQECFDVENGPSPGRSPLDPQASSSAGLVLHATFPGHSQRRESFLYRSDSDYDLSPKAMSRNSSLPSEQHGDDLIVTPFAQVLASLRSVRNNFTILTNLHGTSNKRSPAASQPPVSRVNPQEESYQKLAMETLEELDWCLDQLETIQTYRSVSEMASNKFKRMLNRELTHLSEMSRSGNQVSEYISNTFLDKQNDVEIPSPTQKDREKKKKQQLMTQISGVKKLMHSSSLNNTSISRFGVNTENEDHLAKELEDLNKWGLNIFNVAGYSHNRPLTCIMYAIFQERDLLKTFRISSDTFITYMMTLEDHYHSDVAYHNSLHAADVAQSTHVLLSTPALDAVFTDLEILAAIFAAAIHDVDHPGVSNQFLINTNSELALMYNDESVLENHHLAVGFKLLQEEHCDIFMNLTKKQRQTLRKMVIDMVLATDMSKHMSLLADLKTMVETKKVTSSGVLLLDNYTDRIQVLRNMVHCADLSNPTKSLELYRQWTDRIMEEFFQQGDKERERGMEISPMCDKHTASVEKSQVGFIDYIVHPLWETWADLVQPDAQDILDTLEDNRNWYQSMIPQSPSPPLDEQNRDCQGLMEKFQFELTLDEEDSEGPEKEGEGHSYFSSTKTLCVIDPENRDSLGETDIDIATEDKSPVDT
Sequence of Cytochrome P450 3A4 (Homo sapiens) (P08684 whole entry, looked up): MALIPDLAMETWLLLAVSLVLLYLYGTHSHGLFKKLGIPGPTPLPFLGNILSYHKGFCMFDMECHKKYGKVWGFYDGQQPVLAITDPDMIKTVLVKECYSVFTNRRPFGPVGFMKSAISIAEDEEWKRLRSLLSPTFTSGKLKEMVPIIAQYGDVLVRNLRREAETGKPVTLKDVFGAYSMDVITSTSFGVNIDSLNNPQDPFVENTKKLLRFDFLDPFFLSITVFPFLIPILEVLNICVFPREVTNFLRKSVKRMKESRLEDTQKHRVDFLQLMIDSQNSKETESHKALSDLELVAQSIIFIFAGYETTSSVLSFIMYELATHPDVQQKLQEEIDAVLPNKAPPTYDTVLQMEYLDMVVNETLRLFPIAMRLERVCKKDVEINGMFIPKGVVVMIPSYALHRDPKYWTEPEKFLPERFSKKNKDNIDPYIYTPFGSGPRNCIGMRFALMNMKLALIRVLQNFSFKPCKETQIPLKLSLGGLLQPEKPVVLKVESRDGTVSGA
Sequence of Lysosomal acid glucosylceramidase (Homo sapiens) (P04062 whole entry, looked up): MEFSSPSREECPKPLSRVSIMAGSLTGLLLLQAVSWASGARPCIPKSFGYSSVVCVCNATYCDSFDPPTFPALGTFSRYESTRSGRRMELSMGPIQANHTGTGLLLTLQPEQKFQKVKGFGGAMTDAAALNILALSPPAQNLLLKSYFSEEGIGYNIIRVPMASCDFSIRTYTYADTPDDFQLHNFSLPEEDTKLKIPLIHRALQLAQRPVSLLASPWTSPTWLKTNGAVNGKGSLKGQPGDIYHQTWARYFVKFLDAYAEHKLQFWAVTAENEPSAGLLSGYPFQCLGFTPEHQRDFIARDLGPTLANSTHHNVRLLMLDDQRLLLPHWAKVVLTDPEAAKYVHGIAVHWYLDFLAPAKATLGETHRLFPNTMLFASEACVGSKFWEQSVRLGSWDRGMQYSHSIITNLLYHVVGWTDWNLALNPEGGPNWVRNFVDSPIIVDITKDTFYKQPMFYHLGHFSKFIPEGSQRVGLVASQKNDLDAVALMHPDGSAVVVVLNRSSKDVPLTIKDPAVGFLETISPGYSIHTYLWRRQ
Sequence of Glucocorticoid receptor (Homo sapiens) (P04150 whole entry, looked up, the tested form may be a part): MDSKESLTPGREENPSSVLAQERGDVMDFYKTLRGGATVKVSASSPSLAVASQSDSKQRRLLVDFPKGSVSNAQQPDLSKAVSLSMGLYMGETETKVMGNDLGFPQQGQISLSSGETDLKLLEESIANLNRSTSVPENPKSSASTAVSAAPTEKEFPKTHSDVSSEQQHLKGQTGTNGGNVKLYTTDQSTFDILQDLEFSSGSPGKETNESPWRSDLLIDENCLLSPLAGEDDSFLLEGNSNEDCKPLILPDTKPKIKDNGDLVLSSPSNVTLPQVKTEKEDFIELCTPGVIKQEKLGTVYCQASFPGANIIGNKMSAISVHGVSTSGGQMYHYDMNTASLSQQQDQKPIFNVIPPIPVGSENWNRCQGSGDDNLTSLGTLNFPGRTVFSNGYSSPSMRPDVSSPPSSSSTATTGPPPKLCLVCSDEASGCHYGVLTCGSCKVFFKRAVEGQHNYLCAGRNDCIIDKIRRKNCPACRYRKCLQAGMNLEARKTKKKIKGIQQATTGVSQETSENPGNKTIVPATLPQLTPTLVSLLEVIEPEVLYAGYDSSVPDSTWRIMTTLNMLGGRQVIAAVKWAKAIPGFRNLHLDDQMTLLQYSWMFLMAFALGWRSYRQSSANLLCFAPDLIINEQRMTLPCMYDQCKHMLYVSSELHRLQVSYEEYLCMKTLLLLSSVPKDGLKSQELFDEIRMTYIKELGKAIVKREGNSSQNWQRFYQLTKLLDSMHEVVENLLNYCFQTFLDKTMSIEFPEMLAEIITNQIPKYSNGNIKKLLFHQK
Sequence of Cytochrome P450 1A2 (Homo sapiens) (P05177 whole entry, looked up): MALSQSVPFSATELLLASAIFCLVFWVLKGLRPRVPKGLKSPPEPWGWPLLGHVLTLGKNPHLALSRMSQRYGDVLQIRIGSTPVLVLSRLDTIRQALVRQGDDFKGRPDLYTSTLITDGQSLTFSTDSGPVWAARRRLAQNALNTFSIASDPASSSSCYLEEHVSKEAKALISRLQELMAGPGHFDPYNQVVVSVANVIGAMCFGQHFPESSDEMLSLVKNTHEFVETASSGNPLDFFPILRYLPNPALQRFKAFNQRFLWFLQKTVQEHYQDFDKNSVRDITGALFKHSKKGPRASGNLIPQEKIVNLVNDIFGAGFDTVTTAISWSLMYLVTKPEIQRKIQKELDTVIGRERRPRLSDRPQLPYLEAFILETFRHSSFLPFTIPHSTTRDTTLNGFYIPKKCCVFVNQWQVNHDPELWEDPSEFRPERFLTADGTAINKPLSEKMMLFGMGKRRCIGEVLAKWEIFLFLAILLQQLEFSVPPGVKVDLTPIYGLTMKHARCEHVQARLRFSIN
Sequence of Cytochrome P450 2D6 (Homo sapiens) (P10635 whole entry, looked up): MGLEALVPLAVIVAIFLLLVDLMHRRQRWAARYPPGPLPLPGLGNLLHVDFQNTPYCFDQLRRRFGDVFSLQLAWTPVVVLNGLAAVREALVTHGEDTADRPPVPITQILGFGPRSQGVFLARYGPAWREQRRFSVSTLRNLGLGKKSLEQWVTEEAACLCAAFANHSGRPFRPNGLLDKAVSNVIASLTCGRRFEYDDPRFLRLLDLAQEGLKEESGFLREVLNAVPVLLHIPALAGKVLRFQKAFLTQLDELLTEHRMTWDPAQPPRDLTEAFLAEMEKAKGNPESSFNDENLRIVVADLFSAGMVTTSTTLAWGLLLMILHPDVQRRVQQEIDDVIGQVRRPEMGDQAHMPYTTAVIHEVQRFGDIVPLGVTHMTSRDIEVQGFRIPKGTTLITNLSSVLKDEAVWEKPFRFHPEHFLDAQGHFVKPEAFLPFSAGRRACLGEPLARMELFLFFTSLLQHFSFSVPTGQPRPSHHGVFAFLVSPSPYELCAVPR
Sequence of Ubiquitin carboxyl-terminal hydrolase 1 (Homo sapiens) (O94782 whole entry, looked up): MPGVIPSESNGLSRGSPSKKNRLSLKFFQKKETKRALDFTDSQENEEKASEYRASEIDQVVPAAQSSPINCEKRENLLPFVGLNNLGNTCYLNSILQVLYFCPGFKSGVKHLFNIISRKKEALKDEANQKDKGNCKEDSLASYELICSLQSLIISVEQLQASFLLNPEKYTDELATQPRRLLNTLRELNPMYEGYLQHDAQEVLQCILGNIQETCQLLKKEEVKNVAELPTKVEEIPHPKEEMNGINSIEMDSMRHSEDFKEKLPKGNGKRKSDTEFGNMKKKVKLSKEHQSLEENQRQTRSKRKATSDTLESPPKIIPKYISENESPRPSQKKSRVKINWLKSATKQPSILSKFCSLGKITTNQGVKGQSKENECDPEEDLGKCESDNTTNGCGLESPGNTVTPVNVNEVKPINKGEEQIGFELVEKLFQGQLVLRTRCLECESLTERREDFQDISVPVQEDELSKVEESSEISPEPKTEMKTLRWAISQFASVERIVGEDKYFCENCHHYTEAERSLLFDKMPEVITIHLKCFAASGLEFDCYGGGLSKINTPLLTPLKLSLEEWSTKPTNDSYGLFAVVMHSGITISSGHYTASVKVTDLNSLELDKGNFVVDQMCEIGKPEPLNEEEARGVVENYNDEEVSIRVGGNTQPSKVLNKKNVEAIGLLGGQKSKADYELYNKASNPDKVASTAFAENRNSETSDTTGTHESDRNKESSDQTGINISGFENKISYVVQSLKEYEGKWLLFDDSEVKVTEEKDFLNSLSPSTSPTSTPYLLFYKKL
Sequence of Cytochrome P450 2C9 (Homo sapiens) (P11712 whole entry, looked up): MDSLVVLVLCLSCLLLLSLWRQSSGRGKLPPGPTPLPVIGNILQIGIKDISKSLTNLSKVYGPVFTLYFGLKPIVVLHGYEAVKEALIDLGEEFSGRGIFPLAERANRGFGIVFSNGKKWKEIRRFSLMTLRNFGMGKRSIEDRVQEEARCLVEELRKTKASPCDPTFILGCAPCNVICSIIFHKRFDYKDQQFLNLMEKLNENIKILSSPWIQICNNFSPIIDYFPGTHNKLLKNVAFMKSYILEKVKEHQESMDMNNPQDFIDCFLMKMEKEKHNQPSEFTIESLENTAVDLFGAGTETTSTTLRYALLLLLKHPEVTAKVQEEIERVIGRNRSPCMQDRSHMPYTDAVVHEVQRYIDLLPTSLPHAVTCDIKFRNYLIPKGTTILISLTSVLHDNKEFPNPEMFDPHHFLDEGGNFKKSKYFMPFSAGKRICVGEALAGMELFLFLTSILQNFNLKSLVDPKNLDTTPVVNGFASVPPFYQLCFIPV

SMILES: O=C(c1cnccn1)N1CCC2(CCCN(C(c3ccccc3)c3ccccc3)C2)CC1
- Potency [1]: > 11.4 µM (inactive)
- activity, negative = inhibition [2]: 14% (inactive)
- Potency [3]: > 46 µM (inactive)
- Potency [4]: inactive
- Potency [5]: 1.58 µM (active)
- Potency [6]: inactive
- activity change, negative = inhibition [7]: 0.62% (inactive)
- max response [7, 20]: 6.86%
- max response [7, 21]: 7.68%
- outcome [8]: inactive

SMILES: Cc1cccc(CNc2nc(-c3c(C)noc3C)nc3ccccc23)c1
- Potency [1]: > 11.4 µM (inactive)
- activity, negative = inhibition [2]: -28.8% (inactive)
- Potency [9]: > 46 µM (inactive)
- Potency [3]: > 46 µM (inactive)
- Potency [4]: inactive
- Potency [10]: inactive
- outcome [11]: inactive
- activity change, negative = inhibition [7]: 11.8% (inactive)
- max response [7, 20]: -6.95%
- max response [7, 21]: 4.27%
- outcome [8]: inactive

SMILES: CS(=O)(=O)N1CCC2(CC1)CN(c1ccccc1)C2
- Potency [1]: > 11.4 µM (inactive)
- Potency [12]: 20 µM (active)
- activity change, negative = inhibition [13]: 24.3% (inactive)
- activity, negative = inhibition [2]: -8.44% (inactive)
- Potency [3]: > 46 µM (inactive)
- Potency [4]: inactive
- Potency [14]: inactive
- Potency [15]: 1.26 µM (active)
- activity change, negative = inhibition [7]: 0.887% (inactive)
- max response [7, 20]: 14%
- max response [7, 21]: 17.6%
- outcome [8]: inactive

SMILES: COC(=O)N1CCC2(CC1)CN(c1ccc(-c3ccccc3)cc1)C2
- Potency [1]: > 11.4 µM (inactive)
- Potency [12]: 1.26 µM (active)
- activity change, negative = inhibition [13]: 15.9% (inactive)
- activity, negative = inhibition [2]: -8.46% (inactive)
- Potency [3]: > 46 µM (inactive)
- Potency [4]: inactive
- Potency [14]: inactive
- Potency [5]: inactive
- Potency [6]: 3.16 µM (active)
- activity change, negative = inhibition [7]: 5.19% (inactive)
- max response [7, 20]: -7.69%
- max response [7, 21]: 0.422%
- outcome [8]: inactive

SMILES: c1nc(NCCN2CCOCC2)c2cc(-c3ccc4c(c3)OCO4)ccc2n1
- activity change, negative = inhibition [16]: -13.5% (inactive)
- Potency [12]: 2.51 µM (active)
- activity change, negative = inhibition [13]: 1.02% (inactive)
- activity, negative = inhibition [2]: -4.03% (inactive)
- Potency [9]: > 46 µM (inactive)
- Potency [3]: > 46 µM (inactive)
- Potency [4]: inactive
- Potency [14]: inactive
- Potency [5]: 5.01 µM (active)
- Potency [6]: inactive
- Potency [15]: 7.94 µM (active)
- Potency [10]: inactive
- outcome [11]: inactive
- activity change, negative = inhibition [7]: 10.6% (inactive)
- max response [7, 20]: 2.73%
- max response [7, 21]: 12.8%
- Potency [17]: inactive
- outcome [8]: inactive

SMILES: COCC(=O)N1CCC2(CCN(Cc3ccc(C#N)cc3)CC2)CC1
- activation [18]: 4.64% (inactive)

SMILES: COc1cccc(Nc2ncc3nc(-c4cn(C)c5ccccc45)c(=O)n(C[C@H]4CCCO4)c3n2)c1
- Potency [1]: > 11.4 µM (inactive)
- activity change, negative = inhibition [16]: -25.8% (inactive)
- activity change, negative = inhibition [13]: -1.76% (inactive)
- activity, negative = inhibition [2]: 8.32% (inactive)
- Potency [9]: > 9.22 µM (inactive)
- Potency [3]: > 46 µM (inactive)
- Potency [4]: inactive
- Potency [14]: inactive
- Potency [19]: inactive
- outcome [8]: inactive

SMILES: O=C(O)c1cc(=O)c2cccc(O)c2[nH]1
- Potency [5]: inactive
- Potency [10]: inactive
- outcome [11]: inactive
- activity change, negative = inhibition [7]: 14.6% (inactive)
- max response [7, 20]: 27.2%
- max response [7, 21]: 50.3%
- Potency [17]: inactive
- outcome [8]: inactive
